# In article PMC4552634, “A New Set of Chemical Starting Points with Plasmodium falciparum Transmission-Blocking Potential for Antimalarial Drug Discovery” (PLoS ONE, 2015):
# About 3,200 (25%) of roughly 13,000 compounds showed an effect of 50% or more. The list shows a part of the results.
# Test system: P. falciparum stage V gametocytes
# Set-up: BacTiter-Glo ATP luminescence viability of purified stage V gametocytes in 384-well plates, per cent inhibition versus DMSO
# Settings: 48 h, 5 µM; inhibitor
row,SMILES,% Inhibition [%]
1,O=c1cc(NCCCNCc2cn(S(=O)(=O)c3ccccc3)c3ccccc23)[nH]c2ccccc12 [TCMDC-140361],89.9
2,NC1=NC2(CCCCC2)N(OCCCCCCCCNc2nc(N)nc(N)n2)C(N)=N1 [TCMDC-140517],6.685
3,Cn1nc(-c2cccc(CNC3CCc4ccccc43)c2)c2cnc(NCCCN3CCCC3)nc21 (stereo not drawn) [TCMDC-135034],78.32
4,COc1cccc2cc(C(=O)N[C@@H](CC(C)C)C(=O)N[C@H](C=NNC(=O)OC(C)(C)C)CC(C)C)oc12 [TCMDC-136062],12.96
5,Fc1ccc2nc(-c3ccc(-c4ccc(CNCC5CCCO5)cc4)s3)[nH]c2c1 (stereo not drawn) [TCMDC-133100],-65.64
6,CN1CCN(CC(=O)Nc2ccc(-c3cccc(-c4nc5ccc(C(F)(F)F)cc5[nH]4)c3)cc2)CC1 [TCMDC-136981],72.32
7,O=C(Nc1cccc(F)c1)N[C@H]1CCN(CCCCCNC(=O)C2CC2c2ccc(Cl)c(Cl)c2)C1 (stereo partly drawn) [TCMDC-136261],-0.7596
8,CCN(CC)c1ccc(C(c2ccc(N(CC)CC)cc2)c2ccc([N+](=O)[O-])cc2)cc1 [TCMDC-131286],-67.18
9,Cc1cc(OCC2CCN(c3ncc(C(=O)Nc4ccccc4)cc3Cl)CC2)ccc1F [TCMDC-134033],-3.032
10,CN1CCN(CC(=O)Nc2cccc(-c3ccc(-c4nc5ccc(F)cc5[nH]4)cc3)c2)CC1 [TCMDC-136978],78.56
11,CC(C)C(=O)NC(c1cccs1)c1cc(Cl)c2cccnc2c1O (stereo not drawn) [TCMDC-123636],43.04
12,O=C(NC(c1ccc(Cl)cc1)c1ccc2cccnc2c1O)c1ccccc1 (stereo not drawn) [TCMDC-123829],-93.03
13,COc1cc(-n2cnc3cc(-c4ccc(Cl)cc4)sc3c2=O)ccc1OCCN1CCC(c2cccc(NC(C)=O)c2)CC1 [TCMDC-138930],71.5
14,N#Cc1cccc(C(=O)Nc2cccc(-c3ccc(CN4CCC(O)CC4)cc3)c2)c1 [TCMDC-132652],-17.85
15,CS(=O)(=O)N(c1ccccc1)c1cc(C(=O)N[C@@H](Cc2ccccc2)[C@H](O)CNC2CC2)cc(N2CCCC2=O)c1 [TCMDC-138891],19.46
16,CC(C)(C)C(=O)Nc1ccccc1Oc1ccc(Cl)cc1 [TCMDC-137332],6.336
17,Cc1ccc(OCC2CCN(c3ncc(C(=O)NC4CC4)cc3Cl)CC2)cc1 [TCMDC-134055],11.28
18,COc1ccc(C2CCN(CCCCNC(=O)c3ccc(NC(=O)c4ccc(Cl)cc4)cc3)CC2)c(OC)c1 [TCMDC-138254],47.57
19,Cc1ccc(Cn2cnc3cc(C(=O)Nc4ccc(-c5ccc(CN(C)C)cc5)cc4)ccc3c2=O)o1 [TCMDC-132364],111.6
20,c1ccc(OCCCCN2CCCCC2)cc1 [TCMDC-124256],16.85
21,C=C1N(C)c2cc([N+](=O)[O-])c(N)cc2C1(C)C [TCMDC-125319],-63.8
